# From ChEMBL document CHEMBL1961873, “Compounds: GSK PKIS; Assays: Nanosyn kinase panel” (2012)
# Columns and labels:
# [1] = target: Sphingosine kinase 1 (Homo sapiens) (UniProt Q9NYA1); details: at 1 µM;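 further: mean SPHK1 inhibition value reported from the GSK PKIS kinase panel screen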
# [2] = target: T1, Sphingosine kinase 2 (Homo sapiens) (UniProt Q9NRA0); details: at 0.1 µM
# T1 sequence (whole entry): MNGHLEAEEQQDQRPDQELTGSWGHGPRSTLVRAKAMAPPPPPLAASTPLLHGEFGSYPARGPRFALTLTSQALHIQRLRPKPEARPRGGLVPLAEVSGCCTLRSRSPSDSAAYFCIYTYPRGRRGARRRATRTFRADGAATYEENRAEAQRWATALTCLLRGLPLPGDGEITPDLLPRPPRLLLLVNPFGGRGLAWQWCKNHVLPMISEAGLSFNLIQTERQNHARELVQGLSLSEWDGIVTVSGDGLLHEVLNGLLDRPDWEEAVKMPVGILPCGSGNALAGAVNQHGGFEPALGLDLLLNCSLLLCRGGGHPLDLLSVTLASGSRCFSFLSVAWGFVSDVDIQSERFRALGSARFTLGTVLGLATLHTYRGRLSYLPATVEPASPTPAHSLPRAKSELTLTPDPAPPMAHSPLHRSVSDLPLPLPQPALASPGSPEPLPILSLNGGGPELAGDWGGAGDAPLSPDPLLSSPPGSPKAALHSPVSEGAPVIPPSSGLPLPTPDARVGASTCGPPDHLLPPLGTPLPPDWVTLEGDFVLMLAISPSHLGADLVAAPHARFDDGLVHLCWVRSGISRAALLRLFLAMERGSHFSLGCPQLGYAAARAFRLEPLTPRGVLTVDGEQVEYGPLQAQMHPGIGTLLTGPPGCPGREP
# [3] = target: T1, Sphingosine kinase 2 (Homo sapiens); details: at 1 µM
# [4] = target: Casein kinase II subunit alpha (Homo sapiens) (UniProt P68400); details: at 0.1 µM
# Chain of Casein kinase II subunit alpha (Homo sapiens) (P68400 whole entry, looked up): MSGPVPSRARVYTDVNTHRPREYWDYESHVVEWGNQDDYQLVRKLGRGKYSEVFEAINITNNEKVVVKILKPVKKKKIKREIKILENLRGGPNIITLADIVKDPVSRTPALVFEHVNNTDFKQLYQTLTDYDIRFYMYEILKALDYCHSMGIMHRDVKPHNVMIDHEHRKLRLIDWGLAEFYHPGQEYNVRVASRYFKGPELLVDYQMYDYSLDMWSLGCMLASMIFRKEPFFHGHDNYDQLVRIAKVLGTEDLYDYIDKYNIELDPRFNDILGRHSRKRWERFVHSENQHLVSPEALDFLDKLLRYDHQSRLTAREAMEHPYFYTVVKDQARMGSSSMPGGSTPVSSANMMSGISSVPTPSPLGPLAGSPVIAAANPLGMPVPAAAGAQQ
# [5] = target: Casein kinase II subunit alpha (Homo sapiens) (UniProt P68400); details: at 1 µM
# [6] = target: T2, Inhibitor of nuclear factor kappa-B kinase subunit alpha (Homo sapiens) (UniProt O15111); details: at 0.1 µM
# T2 sequence (whole entry): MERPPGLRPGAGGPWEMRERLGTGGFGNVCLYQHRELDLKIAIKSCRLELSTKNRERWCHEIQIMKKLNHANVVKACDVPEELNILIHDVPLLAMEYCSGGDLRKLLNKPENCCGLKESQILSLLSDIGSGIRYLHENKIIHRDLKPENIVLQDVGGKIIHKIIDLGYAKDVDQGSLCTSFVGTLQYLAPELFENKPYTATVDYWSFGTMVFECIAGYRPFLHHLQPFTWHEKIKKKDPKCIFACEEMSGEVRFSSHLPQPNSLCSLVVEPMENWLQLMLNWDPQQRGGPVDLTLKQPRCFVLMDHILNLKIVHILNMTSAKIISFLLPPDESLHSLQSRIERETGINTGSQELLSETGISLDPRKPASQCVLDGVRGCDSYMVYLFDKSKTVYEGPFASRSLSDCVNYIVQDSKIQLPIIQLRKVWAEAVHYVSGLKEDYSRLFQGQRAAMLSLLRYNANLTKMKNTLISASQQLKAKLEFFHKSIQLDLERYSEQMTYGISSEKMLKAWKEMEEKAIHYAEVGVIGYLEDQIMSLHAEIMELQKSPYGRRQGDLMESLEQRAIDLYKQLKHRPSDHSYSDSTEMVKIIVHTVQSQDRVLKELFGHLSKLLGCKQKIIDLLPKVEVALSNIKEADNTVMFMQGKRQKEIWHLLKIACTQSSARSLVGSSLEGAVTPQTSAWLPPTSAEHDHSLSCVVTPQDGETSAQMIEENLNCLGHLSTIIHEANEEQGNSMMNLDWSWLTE
# [7] = target: T2, Inhibitor of nuclear factor kappa-B kinase subunit alpha (Homo sapiens); details: at 1 µM
# [8] = target: T3, Inhibitor of nuclear factor kappa-B kinase subunit beta (Homo sapiens) (UniProt O14920); details: at 0.1 µM
# T3 sequence (whole entry): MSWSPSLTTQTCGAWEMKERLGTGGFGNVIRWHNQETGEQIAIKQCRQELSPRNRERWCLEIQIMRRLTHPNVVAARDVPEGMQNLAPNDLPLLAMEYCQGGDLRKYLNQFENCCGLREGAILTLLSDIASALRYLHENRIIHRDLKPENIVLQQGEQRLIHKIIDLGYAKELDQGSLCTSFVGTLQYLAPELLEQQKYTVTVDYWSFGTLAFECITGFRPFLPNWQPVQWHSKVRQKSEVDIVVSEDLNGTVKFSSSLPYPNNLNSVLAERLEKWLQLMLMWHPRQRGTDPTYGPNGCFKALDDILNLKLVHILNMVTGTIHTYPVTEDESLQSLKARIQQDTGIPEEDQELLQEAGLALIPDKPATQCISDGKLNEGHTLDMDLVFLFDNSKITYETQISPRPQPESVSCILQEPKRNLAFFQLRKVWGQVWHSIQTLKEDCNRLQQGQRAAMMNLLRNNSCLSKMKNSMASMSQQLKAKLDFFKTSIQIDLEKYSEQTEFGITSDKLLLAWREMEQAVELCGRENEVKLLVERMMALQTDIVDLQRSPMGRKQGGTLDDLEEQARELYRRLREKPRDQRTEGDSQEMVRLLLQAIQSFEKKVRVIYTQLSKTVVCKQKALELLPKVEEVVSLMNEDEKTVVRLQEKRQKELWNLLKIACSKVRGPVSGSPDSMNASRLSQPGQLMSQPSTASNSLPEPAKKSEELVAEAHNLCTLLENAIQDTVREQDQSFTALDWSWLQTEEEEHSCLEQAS
# [9] = target: T3, Inhibitor of nuclear factor kappa-B kinase subunit beta (Homo sapiens); details: at 1 µM
# [10] = target: T4, Inhibitor of nuclear factor kappa-B kinase subunit epsilon (Homo sapiens) (UniProt Q14164); details: at 0.1 µM
# T4 sequence (whole entry): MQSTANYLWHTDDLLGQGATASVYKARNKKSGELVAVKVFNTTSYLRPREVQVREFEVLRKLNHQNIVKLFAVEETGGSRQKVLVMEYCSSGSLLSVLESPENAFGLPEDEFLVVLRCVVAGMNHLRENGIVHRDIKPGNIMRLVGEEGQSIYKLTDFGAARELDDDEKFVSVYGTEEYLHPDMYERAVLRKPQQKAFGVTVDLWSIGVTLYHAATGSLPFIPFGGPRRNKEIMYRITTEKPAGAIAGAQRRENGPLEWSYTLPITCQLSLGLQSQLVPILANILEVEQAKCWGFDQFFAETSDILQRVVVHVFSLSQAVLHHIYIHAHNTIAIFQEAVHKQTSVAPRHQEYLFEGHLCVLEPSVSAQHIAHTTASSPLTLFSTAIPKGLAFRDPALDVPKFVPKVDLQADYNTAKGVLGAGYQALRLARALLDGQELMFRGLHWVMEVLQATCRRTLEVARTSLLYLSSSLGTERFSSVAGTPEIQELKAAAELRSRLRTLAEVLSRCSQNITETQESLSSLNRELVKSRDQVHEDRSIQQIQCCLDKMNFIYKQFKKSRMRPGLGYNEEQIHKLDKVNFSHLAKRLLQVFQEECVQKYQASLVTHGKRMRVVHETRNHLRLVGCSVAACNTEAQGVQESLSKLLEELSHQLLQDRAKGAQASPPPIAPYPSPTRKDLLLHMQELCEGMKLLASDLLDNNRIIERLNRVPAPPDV
# [11] = target: T4, Inhibitor of nuclear factor kappa-B kinase subunit epsilon (Homo sapiens); details: at 1 µM
# [12] = target: T5, Serine/threonine-protein kinase Nek1 (Homo sapiens) (UniProt Q96PY6); details: at 0.1 µM
# T5 sequence (whole entry): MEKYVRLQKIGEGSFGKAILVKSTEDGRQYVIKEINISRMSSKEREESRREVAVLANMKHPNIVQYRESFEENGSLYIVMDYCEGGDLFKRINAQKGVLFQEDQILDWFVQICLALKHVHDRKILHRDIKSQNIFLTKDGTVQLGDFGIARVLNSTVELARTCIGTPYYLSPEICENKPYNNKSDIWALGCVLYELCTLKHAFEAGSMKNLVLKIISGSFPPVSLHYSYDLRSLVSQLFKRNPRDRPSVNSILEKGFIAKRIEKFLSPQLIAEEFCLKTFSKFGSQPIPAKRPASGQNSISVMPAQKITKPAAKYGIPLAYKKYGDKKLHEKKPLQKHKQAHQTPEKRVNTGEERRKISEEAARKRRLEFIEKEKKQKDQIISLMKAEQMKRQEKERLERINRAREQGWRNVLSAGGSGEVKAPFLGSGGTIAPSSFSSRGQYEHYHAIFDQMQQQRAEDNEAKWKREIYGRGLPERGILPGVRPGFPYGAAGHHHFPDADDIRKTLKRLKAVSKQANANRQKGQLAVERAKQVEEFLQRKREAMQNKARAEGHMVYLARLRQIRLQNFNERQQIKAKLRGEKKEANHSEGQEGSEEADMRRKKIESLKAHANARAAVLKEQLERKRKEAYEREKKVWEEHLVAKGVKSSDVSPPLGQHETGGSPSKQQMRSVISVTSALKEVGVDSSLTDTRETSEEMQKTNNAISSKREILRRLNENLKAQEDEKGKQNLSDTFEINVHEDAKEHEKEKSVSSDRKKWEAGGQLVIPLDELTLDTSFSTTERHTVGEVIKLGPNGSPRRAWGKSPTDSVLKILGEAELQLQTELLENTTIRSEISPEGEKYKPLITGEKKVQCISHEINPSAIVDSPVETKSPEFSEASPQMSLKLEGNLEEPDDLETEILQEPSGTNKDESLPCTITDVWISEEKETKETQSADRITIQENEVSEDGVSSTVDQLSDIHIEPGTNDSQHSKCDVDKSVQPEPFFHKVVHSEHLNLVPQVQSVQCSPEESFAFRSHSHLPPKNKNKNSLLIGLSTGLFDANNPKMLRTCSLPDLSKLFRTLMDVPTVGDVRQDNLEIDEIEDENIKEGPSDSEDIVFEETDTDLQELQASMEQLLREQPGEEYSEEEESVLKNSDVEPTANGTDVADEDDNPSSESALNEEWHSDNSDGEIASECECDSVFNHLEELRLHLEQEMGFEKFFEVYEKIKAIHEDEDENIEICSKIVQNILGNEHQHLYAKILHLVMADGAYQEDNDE
# [13] = target: T5, Serine/threonine-protein kinase Nek1 (Homo sapiens); details: at 1 µM
# [14] = target: T6, Serine/threonine-protein kinase Nek2 (Homo sapiens) (UniProt P51955); details: at 0.1 µM
# T6 sequence (whole entry): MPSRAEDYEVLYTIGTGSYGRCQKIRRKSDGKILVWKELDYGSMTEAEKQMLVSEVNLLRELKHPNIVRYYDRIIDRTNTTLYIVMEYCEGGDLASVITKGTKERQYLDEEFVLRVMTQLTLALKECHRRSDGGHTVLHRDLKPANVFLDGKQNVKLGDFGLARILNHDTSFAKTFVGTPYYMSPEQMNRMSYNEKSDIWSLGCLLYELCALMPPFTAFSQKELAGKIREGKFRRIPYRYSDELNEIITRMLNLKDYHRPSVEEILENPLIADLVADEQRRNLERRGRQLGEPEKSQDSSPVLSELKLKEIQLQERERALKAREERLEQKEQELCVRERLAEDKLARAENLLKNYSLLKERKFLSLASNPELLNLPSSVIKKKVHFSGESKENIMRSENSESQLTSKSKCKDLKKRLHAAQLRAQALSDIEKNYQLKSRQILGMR
# [15] = target: T6, Serine/threonine-protein kinase Nek2 (Homo sapiens); details: at 1 µM
# [16] = target: Serine/threonine-protein kinase Nek6 (Homo sapiens) (UniProt Q9HC98); details: at 0.1 µM
# Chain of Serine/threonine-protein kinase Nek6 (Homo sapiens) (Q9HC98 whole entry): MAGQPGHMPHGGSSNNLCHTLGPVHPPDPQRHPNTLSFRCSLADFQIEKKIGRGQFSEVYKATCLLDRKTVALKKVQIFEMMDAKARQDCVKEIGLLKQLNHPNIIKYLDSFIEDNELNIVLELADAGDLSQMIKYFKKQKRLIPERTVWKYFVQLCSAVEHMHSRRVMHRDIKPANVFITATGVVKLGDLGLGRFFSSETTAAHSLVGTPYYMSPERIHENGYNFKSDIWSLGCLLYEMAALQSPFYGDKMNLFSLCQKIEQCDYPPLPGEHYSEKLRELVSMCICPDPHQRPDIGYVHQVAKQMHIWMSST
# [17] = target: Serine/threonine-protein kinase Nek6 (Homo sapiens) (UniProt Q9HC98); details: at 1 µM
# [18] = target: Serine/threonine-protein kinase Nek7 (Homo sapiens) (UniProt Q8TDX7); details: at 0.1 µM
# Chain of Serine/threonine-protein kinase Nek7 (Homo sapiens) (Q8TDX7 whole entry, looked up): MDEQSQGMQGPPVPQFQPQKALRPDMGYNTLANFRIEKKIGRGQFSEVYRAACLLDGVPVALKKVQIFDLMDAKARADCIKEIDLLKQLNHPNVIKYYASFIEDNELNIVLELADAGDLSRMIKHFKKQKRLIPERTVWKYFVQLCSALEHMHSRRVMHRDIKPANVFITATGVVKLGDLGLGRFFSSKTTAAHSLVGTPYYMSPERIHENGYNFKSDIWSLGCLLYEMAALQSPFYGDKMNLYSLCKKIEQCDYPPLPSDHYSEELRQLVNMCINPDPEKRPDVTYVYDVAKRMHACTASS
# [19] = target: Serine/threonine-protein kinase Nek7 (Homo sapiens) (UniProt Q8TDX7); details: at 1 µM
# [20] = target: T7, Serine/threonine-protein kinase Nek9 (Homo sapiens) (UniProt Q8TD19); details: at 0.1 µM;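 further: reported value is the mean percent inhibition of NEK9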
# T7 sequence (whole entry): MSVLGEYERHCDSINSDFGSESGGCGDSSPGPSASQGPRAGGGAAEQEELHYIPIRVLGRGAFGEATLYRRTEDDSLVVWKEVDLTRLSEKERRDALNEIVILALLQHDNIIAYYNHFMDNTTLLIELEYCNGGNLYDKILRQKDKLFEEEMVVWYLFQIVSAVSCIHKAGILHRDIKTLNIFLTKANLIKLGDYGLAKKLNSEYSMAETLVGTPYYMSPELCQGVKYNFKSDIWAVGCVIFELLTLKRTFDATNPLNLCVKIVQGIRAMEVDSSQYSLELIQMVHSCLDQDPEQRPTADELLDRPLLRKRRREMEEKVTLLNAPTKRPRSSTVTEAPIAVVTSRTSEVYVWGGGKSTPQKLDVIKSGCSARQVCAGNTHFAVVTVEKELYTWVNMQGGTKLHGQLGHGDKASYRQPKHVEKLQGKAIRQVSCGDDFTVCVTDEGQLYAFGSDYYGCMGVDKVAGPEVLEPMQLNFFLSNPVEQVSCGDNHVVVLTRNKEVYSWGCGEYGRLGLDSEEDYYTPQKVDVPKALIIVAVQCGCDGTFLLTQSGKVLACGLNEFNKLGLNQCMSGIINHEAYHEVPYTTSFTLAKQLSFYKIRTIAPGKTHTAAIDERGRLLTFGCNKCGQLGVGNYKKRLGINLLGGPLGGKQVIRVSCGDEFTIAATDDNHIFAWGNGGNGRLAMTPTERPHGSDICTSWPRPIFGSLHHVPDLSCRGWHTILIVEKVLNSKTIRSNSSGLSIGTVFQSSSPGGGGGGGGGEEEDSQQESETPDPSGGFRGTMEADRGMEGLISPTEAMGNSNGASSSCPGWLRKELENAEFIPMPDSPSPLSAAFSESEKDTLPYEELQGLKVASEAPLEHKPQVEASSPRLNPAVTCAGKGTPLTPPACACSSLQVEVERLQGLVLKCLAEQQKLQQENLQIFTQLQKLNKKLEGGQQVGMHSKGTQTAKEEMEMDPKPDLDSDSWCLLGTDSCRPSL
# Chain of Sphingosine kinase 1 (Homo sapiens) (Q9NYA1 whole entry): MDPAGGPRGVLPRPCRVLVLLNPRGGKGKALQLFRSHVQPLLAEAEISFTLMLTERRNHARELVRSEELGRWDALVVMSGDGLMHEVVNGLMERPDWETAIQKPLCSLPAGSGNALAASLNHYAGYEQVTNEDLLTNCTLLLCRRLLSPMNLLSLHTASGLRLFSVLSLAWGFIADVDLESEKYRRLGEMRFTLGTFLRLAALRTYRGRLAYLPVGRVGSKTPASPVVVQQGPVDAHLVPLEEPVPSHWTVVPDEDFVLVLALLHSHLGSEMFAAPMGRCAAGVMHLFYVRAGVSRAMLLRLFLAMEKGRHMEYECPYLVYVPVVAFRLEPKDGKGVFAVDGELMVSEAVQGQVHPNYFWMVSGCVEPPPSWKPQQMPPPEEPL
compound,measurement,setting,value
c1ccc(-c2n[nH]cc2-c2ccnc(-c3ccc(OCCn4ccnc4)cc3)c2)nc1,inhibition,[1],-1.64%
same,inhibition,[2],-0.27%
same,inhibition,[3],0.04%
same,inhibition,[4],1.26%
same,inhibition,[5],2.53%
same,inhibition,[6],4.99%
same,inhibition,[7],3.64%
same,inhibition,[8],0.37%
same,inhibition,[9],-0.43%
same,inhibition,[10],0.86%
same,inhibition,[11],2.18%
same,inhibition,[12],0.35%
same,inhibition,[13],2.46%
same,inhibition,[14],0.51%
same,inhibition,[15],1.73%
same,inhibition,[16],0.49%
same,inhibition,[17],4.21%
same,inhibition,[18],2.27%
same,inhibition,[19],2.32%
same,inhibition,[20],2.13%
